According to the supplement of paper PMC6555819:

How the values were obtained:
Assay in all cases: PBM binding z-score (relative to random genomic background probes); higher = stronger binding; sequences stand for … in GC…GCGATTGACAGCGTAGAATGAAGG
[1] = test system: FXR:RXRa (NR concentration 270 nM, RXRa partner concentration 90 nM)
Summary of the method: (§1)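 Custom Agilent 4×180K protein-binding microarrays carried double-stranded probes. Their 34-nt variable regions held direct-repeat seeds, single-nucleotide variants, half-site ablations and random human genomic background sequences. Arrays were incubated 1 h with ligand-free nuclear receptor dimers in PBS pH 7.4, 2% milk, 0.02% Triton X-100, 1 mM DTT, 0.2 mg/mL BSA and 0.4 mg/ml salmon testes DNA. Antibodies against each partner (one per run) detected binding, and scanned fluorescence was regression-normalized. Binding z-scores use random background probes as reference.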

[2] = test system: LXRa:RXRa (NR concentration 270 nM, RXRa partner concentration 90 nM)
Summary of the method: as §1

[3] = test system: LXRa homodimer (NR concentration 270 nM)
Summary of the method: as §1

[4] = test system: LXRb:RXRa (NR concentration 270 nM, RXRa partner concentration 90 nM)
Summary of the method: as §1

[5] = test system: LXRb homodimer (NR concentration 270 nM)
Summary of the method: as §1

[6] = test system: PPARa:RXRa (NR concentration 270 nM, RXRa partner concentration 90 nM)
Summary of the method: as §1

[7] = test system: PPARg:RXRa (NR concentration 180 nM, RXRa partner concentration 90 nM)
Summary of the method: as §1

[8] = test system: PPARg:RXRa 270nM:90nM, anti-RXR (NR concentration 270 nM, RXRa partner concentration 90 nM)
Summary of the method: as §1

[9] = test system: PPARg:RXRa 30nM:10nM, anti-RXR (NR concentration 30 nM, RXRa partner concentration 10 nM)
Summary of the method: as §1

[10] = test system: PPARg:RXRa 90nM:30nM, anti-RXR (NR concentration 90 nM, RXRa partner concentration 30 nM)
Summary of the method: as §1

[11] = test system: PPARg:RXRa DBDmut IVT, anti-RXR (DBD mutation: RXRa K156A/R161A, NR concentration 270 nM, RXRa partner concentration 90 nM)
Summary of the method: as §1

[12] = test system: PPARg:RXRa IVT, anti-PPARg (NR concentration 270 nM, RXRa partner concentration 90 nM)
Summary of the method: as §1

[13] = test system: PPARg DBDmut:RXRa IVT, anti-PPARg (DBD mutation: PPARg1 K132A/R137A, NR concentration 270 nM, RXRa partner concentration 90 nM)
Summary of the method: as §1

[14] = test system: PPARg DBDmut IVT, anti-PPARg (DBD mutation: PPARg1 K132A/R137A, NR concentration 270 nM)
Summary of the method: as §1

[15] = test system: PPARg homodimer (NR concentration 180 nM)
Summary of the method: as §1

[16] = test system: PXR:RXRa (NR concentration 270 nM, RXRa partner concentration 90 nM)
Summary of the method: as §1

[17] = test system: PXR homodimer (NR concentration 270 nM)
Summary of the method: as §1

[18] = test system: RARa:RXR (NR concentration 270 nM, RXRa partner concentration 90 nM)
Summary of the method: as §1

[19] = test system: RARa homodimer (NR concentration 270 nM)
Summary of the method: as §1

[20] = test system: RARb:RXRa (NR concentration 270 nM, RXRa partner concentration 90 nM)
Summary of the method: as §1

Sequence	PBM binding z-score [1]	PBM binding z-score [2]	PBM binding z-score [3]	PBM binding z-score [4]	PBM binding z-score [5]	PBM binding z-score [6]	PBM binding z-score [7]	PBM binding z-score [8]	PBM binding z-score [9]	PBM binding z-score [10]	PBM binding z-score [11]	PBM binding z-score [12]	PBM binding z-score [13]	PBM binding z-score [14]	PBM binding z-score [15]	PBM binding z-score [16]	PBM binding z-score [17]	PBM binding z-score [18]	PBM binding z-score [19]	PBM binding z-score [20]
CCTAGTTGGTCAAGAGGTCACACACCGGATATGA	5.19	5.02	3.61	4.58	0.768	5.71	5.69	5.36	3.16	4.81	2.07	4.43	0.763	0.00136	3.36	4.96	1.63	5.63	1.6	4.83
AATACAGGGTCATCGTAGGGCAGAGTACGCACAG	7.54	6.88	2.95	5.07	1.16	5.83	6.94	6.07	2.84	4.96	3.16	4.29	1.4	0.756	3.57	5.4	0.861	5.26	0.97	4.7
GCGACTGGGGCATCAGCAAGTTACCATAACTTAA	-0.358	-0.587	-0.708	0.105	-0.805	0.514	0.866	1.08	-0.463	0.387	3.88	2.87	-1.33	-0.593	-0.528	-0.359	-0.789	-0.454	-0.707	0.453
GCTACTAGTTGAAAGGGCAACCGAATGATTCTCG	0.0739	0.67	-0.0669	0.754	-0.373	2.62	3.76	5.17	3.07	5.08	0.65	1.33	0.246	-0.547	0.922	0.637	-0.0671	1.32	-0.371	1.95
TCATATAGGCAAACAGGTGAAAGTCCGTAAGTTA	0.489	0.602	-0.0652	0.614	-0.318	1.33	0.726	2.34	3.4	2.91	2.62	1.42	0.461	0.241	0.782	0.517	0.177	0.939	0.994	0.119
CCTACTAGGCCATCAGGTCATTGATATCAACGTT	2.15	1.63	1.62	2.16	0.844	3.19	3.75	4	2.04	3.5	6.04	5.32	0.857	0.291	1.87	2.04	1.66	2.59	1.47	2.45
TTGCCAAGGTGAAGGTCGTTGATCCCTCTGTAGA	2.38	1.79	-0.705	1.45	-1.15	2.12	0.85	2.06	0.251	1.41	1.25	2.3	-1.04	-0.656	0.119	1.21	-0.362	1.6	-0.87	2.08
GCTGCTAGGCCAGGTTGGTCAGCTAACGGGTACG	-1	-1.03	-0.776	-1.31	-1.37	-1.27	-0.607	-1.01	-1.22	-1.17	-0.104	-0.575	-1.57	-1.24	-1.2	-1.06	-0.918	-0.979	-0.954	0.166
TTACCAAGGTGAAAGGACGTTGATGCACGCCTTG	0.449	0.351	-0.414	0.198	-0.801	1.72	2.29	3.48	1.96	3.14	1.91	2.84	0.863	0.655	0.691	-0.0719	-0.136	0.603	-0.181	1.6
TAAGACAGGTGAAGGTAACTCAGGTACGCAGTCG	0.669	1.42	0.116	0.904	1.51	0.916	1.01	1.38	1.67	1.57	0.644	1.64	0.53	0.465	0.394	0.257	0.588	0.526	0.631	1.51
ATACCAAGGTGGTCGTGAGGTCGTTGATACTAAC	1.49	0.821	0.382	1.05	-0.378	1.21	0.268	0.0614	-0.274	-0.258	-0.434	0.335	0.113	0.0753	0.722	2.61	1.69	1.99	0.748	1.08
CCTACTGGGACAAGGTCATTGATCAGTCAAAGCA	3.62	3.43	1.26	3.06	0.0323	4.22	4.54	4.7	1.99	3.78	3.79	4.66	-0.0252	-0.0828	2.28	3.8	1.59	3.89	0.375	3.26
CAAACTAGGTCACAGAGGCCAAAGTCCGTGCGTA	4.93	3.79	1.02	2.66	0.0915	5.36	8.81	7.33	5.35	7.09	8.22	8.69	7.35	2.65	3.4	3.51	2.61	3.27	0.794	4.23
ATATGTAGGTTAGCCGGGGTCATTCAGACTAGGC	5.13	5.67	3.14	4.72	0.687	5.6	6.59	5.96	3.47	5.29	7.11	6.89	1.14	1.79	2.77	6.72	4.32	6.2	0.664	3.31
CGTCCAAGGTCAATGCTAGGTCGGTGAAAGCATT	5.99	4.42	0.539	3.19	0.14	4.79	3.29	4.06	1.09	2.58	3.27	3.65	-0.723	-0.78	1.98	3.86	0.759	4.18	0.419	4.95
ATCTATAGGTAAGACTCAGTTCAGTGAAGAACGC	0.179	0.424	0.389	0.171	0.635	0.073	0.534	0.23	0.292	0.169	1	0.562	0.789	1.3	0.365	1.49	1.21	0.627	0.874	0.432
CCTGACAGGTGAAAGGTAACTCAGTCTGGTACGC	0.803	0.991	-0.258	0.923	-0.669	3.38	5.7	6.09	4	5.75	2.33	2.82	-0.213	-0.0292	0.546	0.876	-0.396	1.84	0.115	1.3
AGAATGAGGTTACCAAAGATCAGGAAAACGCTTG	1.7	6.01	-0.322	3.66	-0.00832	3.51	2.7	2.54	0.962	2.01	4.01	3.35	0.931	0.626	0.925	1.57	-0.0296	2.1	0.339	1.95
GCTAGCAGGCCATTTGGGTCACTAAATGACGGGC	0.069	-0.203	-0.746	-0.105	-1.17	1.44	0.795	0.692	-0.344	0.257	1.58	2.38	-1.03	-1.18	-0.0846	0.38	-0.331	0.585	-0.777	1.42
CCTACTGAGCCAAAAAGGTCATTGATGCCGATAA	3.37	4.28	3.65	4.29	1.17	4.37	1.31	2.81	0.896	1.99	0.522	1.14	-0.507	0.266	3.04	4.49	2.44	4.93	2.61	3.86
TCTGCTAGGTCAGTTTGTCAGCTAACGAGCTGCC	0.772	0.567	-0.461	0.457	0.977	1.03	-0.179	1.12	1.38	1.4	2.1	2.5	0.124	0.15	-0.156	0.322	-0.604	0.454	-0.407	2.72
TAGCTTAGGTCATGCGGGCCAGTATAGTGTCGGC	4.63	3.38	0.514	1.93	0.519	3.57	1.32	1.95	0.0747	0.973	1.52	1.65	1.35	0.321	1.44	1.85	-0.011	2.73	-0.0276	3.87
AATACAGGGTCATCGTCGGCCAGAGTACGCACAG	7.47	6.48	2.78	4.83	1.41	6.44	6.81	6.01	2.65	4.97	2.45	4.09	1.99	1.48	3	4.39	0.762	5.31	1.13	4.46
GCTATTAGTTGAAAGGGTAACCGAATGATTCTCG	-0.0135	0.398	0.254	0.557	-0.148	1.63	1.39	3.38	1.36	3.03	0.535	0.734	0.307	0.443	0.807	0.366	0.207	1.02	0.465	0.813
ACTATTAGTTGAGACGAGGGCAAACGATAGGTTG	0.392	0.212	0.35	0.169	0.32	0.382	0.773	0.206	0.117	0.161	0.0525	0.456	1.03	1.15	0.189	1.83	0.478	0.637	0.392	0.841
TGAATGAGGTTAAAGATCTGGGAACGTGGCGTCG	2.5	2.16	-0.214	1.46	0.347	3.54	2.7	3.6	1.69	2.98	2.25	2.86	1.17	-0.223	0.811	1.19	-0.0436	1.8	-0.239	1.93
